Assay results taken from PubChem BioAssay AID1851 (National Center for Advancing Translational Sciences (NCATS), 2009).
In all, about 16,000 compounds went through this assay and about 5,100 (32%) were called active. About 25% were inconclusive and are not listed. Calls come from the whole dose curve; as a rule, active = well fitted curve in the direction sought with a large enough effect; inconclusive = small, poorly fitted or top-dose-only effect, or effect the other way; inactive = no such curve, though single readings can be large or run the other way. Some of the results follow.

What follows are compounds tested against Cytochrome P450 3A4 (Homo sapiens) (UniProt P08684) (assay: Cytochrome panel assay with activity outcomes). Conditions: recombinant CYP, pro-luciferin dealkylation, luminescence, p450-cyp3a4; series mostly up to 57.1 µM; activity, negative = inhibition: at the top concentration.
% is set by controls: 0 for no effect and ±100 for the full control effect.

Sequence of Cytochrome P450 3A4 (Homo sapiens) (P08684 whole entry, looked up): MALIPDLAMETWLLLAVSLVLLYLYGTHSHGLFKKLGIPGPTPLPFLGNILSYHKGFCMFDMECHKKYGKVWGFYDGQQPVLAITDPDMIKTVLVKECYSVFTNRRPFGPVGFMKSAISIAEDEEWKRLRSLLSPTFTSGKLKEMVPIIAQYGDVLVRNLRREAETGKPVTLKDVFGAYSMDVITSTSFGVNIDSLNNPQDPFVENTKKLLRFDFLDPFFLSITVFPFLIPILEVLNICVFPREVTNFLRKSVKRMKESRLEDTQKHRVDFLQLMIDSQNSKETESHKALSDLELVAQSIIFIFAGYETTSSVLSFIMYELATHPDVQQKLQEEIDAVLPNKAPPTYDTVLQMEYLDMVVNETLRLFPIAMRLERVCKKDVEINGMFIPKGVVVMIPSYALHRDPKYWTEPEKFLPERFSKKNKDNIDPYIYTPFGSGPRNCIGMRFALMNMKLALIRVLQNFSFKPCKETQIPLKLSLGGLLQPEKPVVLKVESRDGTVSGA

activity, negative = inhibition, inactive:
O=S(=O)(O)c1cc(N=[N+]([O-])c2cc(S(=O)(=O)O)c3ccccc3c2)cc2ccccc12 -21.4% [at 11.4 µM], CCN1CCCC1CNC(=O)CCNC(=O)c1cc(OC)c(OC)c(OC)c1 (stereo unspecified) -29.8%, COc1ccccc1CN1CCCC2(CCN(C(C)=O)CC2)C1 -19%, CC(C)(O)c1cn(-c2nonc2N)nn1 -2.62%, Cc1ccnc(N)c1 -10.5%, CCOC(=O)C1=C(c2ccccc2)OC(N)=C(C#N)C1c1ccc(Cl)s1 (stereo unspecified) -3.22%, CC(=O)Oc1ccccc1C(=O)Oc1ccccc1C(=O)O -1.9% [at 25.6 µM], Nc1ccc(S(=O)(=O)NCCS(=O)(=O)O)cc1 -0.993% [at 11.4 µM], N#C/C(=C\N1CCNC1=S)C(=O)c1ccc2ccccc2c1 -26% [at 11.4 µM], O=c1nc(-c2ccccc2)n(-c2ccccc2)c2ncccc12 -9.32%, COC(=O)Cn1c(=N)n(CCN2CCCCC2)c2ccccc21 1.03%, Cn1c(=O)c2cc(S(=O)(=O)NCCC(=O)Nc3ccc(Cl)cc3)ccc2n(C)c1=O -20.7%, Cc1sc(N/N=C/C=C/c2ccccc2)nc1-c1ccccc1 -9.33% [at 11.4 µM], CC(C)(CS)C(=O)N1CCC[C@H]1C(=O)O 3.01% [at 25.6 µM], Cc1ccc(S(=O)(=O)N[C@H]2COC(=O)C/C=C\[C@@H](C)[C@H](NS(=O)(=O)c3ccc(C)cc3)COC(=O)[C@H](C)NC(=O)C/C=C\[C@H]2C)cc1 -35.2% [at 11.4 µM], CCN(c1ccccc1)c1cc(NC)[n+](C)c(C)n1 4.33%, Cc1cc2c(c(=O)o1)[C@H](O)[C@H]1O[C@@H]1C2=O -24.9% [at 11.4 µM], C=CCOc1ccc(CNC(C)(C)CO)cc1OCC 2.18%, Cc1cc(N=Cc2c(CO)cnc(C)c2O)c(N=Cc2c(CO)cnc(C)c2O)cc1C.[Zn] -6.9% [at 11.4 µM], Cc1cc(-c2ccccc2)[nH]c(=O)c1S(=O)(=O)c1ccc(Cl)cc1 -12.9%, CC(C)On1c(SC(C)C)nc2ccccc2c1=O 22.8% [at 11.4 µM], CCOC(OCC)P(=O)(O)CCCNCc1ccc(Cl)c(Cl)c1 10.5%, N#C[C@H]1CN[C@H](N)N[C@@H]1N -6.92% [at 11.4 µM], O=C(c1ccncc1)N1CCC2(CC1)CN(c1ncccn1)C2 -26.6%, Cc1ccc(-n2c(-c3ccccc3)cc(=O)nc2C)cc1 -14.5%, O=C(NC1(C(F)(F)F)C(=O)Nc2c1c(=O)[nH]c(=O)n2-c1ccc(F)cc1)c1cccnc1 (stereo unspecified) 10.8%, C[N+]1(C)C[C@@H](O)C[C@@H]1C(=O)[O-] 8.58% [at 25.6 µM], CSc1cc(C)nc(NC(C)=O)n1 -0.518%, O=C(O)C(=O)/C=C(\O)c1ccc(Br)cc1 -7.81% [at 11.4 µM], Nc1nc(NCc2ccccc2)nc(Nc2cccc(F)c2)c1[N+](=O)[O-] -2.74%, Cc1ccccc1Oc1ccc(-c2nc(N)nc(N)n2)cc1 4.65%, Nc1[nH]c(=S)[nH]c(=O)c1N=Nc1c(Br)cc(S(N)(=O)=O)cc1Br -21% [at 11.4 µM], Cc1cc2nc(-c3ccc(SCC(=O)N4CCc5ccccc54)nc3)[nH]c2cc1C -3.98% [at 2.29 µM], Nc1cc(Cl)ccc1Oc1ccc(Cl)cc1 13.4%, CN(C)CC(CN(C)C)c1ccccn1 -2.93% [at 11.4 µM], Clc1ccc(-c2ccnc(Oc3cc(Cl)ccc3Cl)n2)cc1 -6.59%, O=C(Nc1ccnc(-c2cccnc2)n1)c1ccccc1Cl 3.82% [at 2.29 µM], COCCNc1cc(-c2ccccc2CN(C)C)ncn1 -14.6%, COCCNc1ncnc2ccc(-c3ccoc3)cc12 -6.63%, COc1ncc2nc(-c3cc(F)cc(F)c3)c(=O)n(-c3ccccc3)c2n1 -23.8%, CCCSc1nc(C)cc(C)c1S(=O)(=O)c1ccccc1C -17.7%, COC(=O)C1C(O)=C(C=NCc2ccccc2)C(=O)CC1(C)C (stereo unspecified) -8.8%, CCN1CCN(c2nc(-c3ccccn3)nc3ccccc23)CC1 9.59% [at 2.29 µM], Cc1cccc(C)c1NC(=O)N1CCC(N2CCCCC2)CC1 -21.5%, CC(=O)NNc1cccc(Cl)n1 8.92%, CCOC(=S)NC(=O)c1sc2ccccc2c1Cl -1.55%, CN1CCN(CCCBr)CC1 9.1% [at 11.4 µM], C[C@@](O)(CNS(=O)(=O)c1ccccc1)c1ccccc1 -21.9% [at 11.4 µM], O=C(O)CSc1ncnc2sc3c(c12)CCC3 -26%, CC(=O)C=NCC(=O)O -0.504% [at 11.4 µM], COc1ccc2c(c1)-c1ccccc1S(=O)(=O)N2C(C)=O -6.85%, CN(C)CCNc1oc(COc2ccc(Cl)cc2Cl)nc1C#N -24.5%, Cc1ccc(S(=O)(=O)CC(O)CN2CCCC2=O)cc1 (stereo unspecified) -2.08%, CCOc1ccc(N(C(C)C(=O)N/N=C(\C)c2cccc(NC(=O)c3ccccc3)c2)S(C)(=O)=O)cc1 (stereo unspecified) -20.9% [at 2.29 µM]

AC50, active:
CCOC(=O)C1=C(CSc2nc3ccccc3s2)NC(=O)NC1c1cc(C)ccc1C (stereo unspecified) 4.47 µM, CC1(C)CC(=O)C2=C(C1)Nc1cc3c(cc1C2c1ccc(F)cc1)OCO3 (stereo unspecified) 1 µM, COCCn1c(=O)c(-c2cccs2)nc2cnc(Oc3ccccc3)nc21 20 µM, Cc1cc(NC(=O)Nc2ccc3c(ccn3C)c2)sn1 12.6 µM, CN(Cc1ccco1)c1nc(-c2ccc3c(c2)OCO3)nc2ccccc12 1.58 µM, O=C(CCC1CCCCC1)Nc1c2c(nn1-c1ccc(F)cc1)CS(=O)(=O)C2 5.62 µM, COC(=O)C/C=C\[C@@H](C)[C@@H](/C=N\O[C@@H](C)c1cn([C@H](CO)Cc2ccccc2)nn1)OC 3.98 µM, CCOc1ccc(CCNC(=O)C2CC(=O)N(C3CCCC3)C2)cc1OCC (stereo unspecified) 14.1 µM, c1ccc(Nc2nc(-c3cccnc3)nc3ccccc23)cc1 12.6 µM, COc1ccc2c(Cl)c(C(=O)NCCCn3ccnc3)sc2c1Cl 0.501 µM, O=C(CN(Cc1ccco1)C(=O)c1cccc(Cl)c1)Nc1c(Cl)cc(Cl)cc1Cl 11.2 µM, CCOc1cc2[nH]c(=O)n(CCC(=O)NCc3ccc(OC)cc3)c(=O)c2cc1OCC 3.55 µM, C#CCN1C(C)=C(C(=O)OC)[C@@H](c2cccc([N+](=O)[O-])c2)C(C(=O)OCC)=C1C 3.16 µM, N#Cc1cc(N)ccc1Sc1ccc(Cl)cc1 5.62 µM, CO[C@H]1COC(=O)[C@H](C)NC(=O)C/C=C\[C@@H](C)[C@@H](NS(=O)(=O)c2ccc(C)cc2)COC(=O)C/C=C\[C@@H]1C 3.98 µM, COc1cc(C2C(C#N)=C(N)OC3=C2C(=O)CCC3)c([N+](=O)[O-])cc1OC (stereo unspecified) 11.2 µM, O=C(Cn1cnc2ccccc21)NC(c1ccccc1)c1ccccc1 7.94 µM, COc1cccc(-c2cc(NCc3ccc(OC)cc3OC)ncn2)c1 2.51 µM, CCC(C)(C)n1nnnc1C(C(C)C)N(CCCO)Cc1cc2cc(C)ccc2[nH]c1=O (stereo unspecified) 2 µM, C[C@H](CO)NC(=O)[C@H](C)[C@H]1C[C@]1(C)[C@H](NC(=O)OCc1ccccc1)c1ccccc1 3.98 µM, COc1ccc(C[C@@H]2C(=O)N[C@H](C)C(=O)N(C)[C@@H]3Cc4ccc(cc4)Oc4cc(ccc4O)C[C@H](C(=O)N[C@@H](C)C(=O)N[C@H](C)C(=O)N2C)N(C)C3=O)cc1 3.98 µM, Cc1nn(-c2ccc(F)cc2)c(C)c1NS(=O)(=O)c1ccc2ccccc2c1 4.47 µM, Oc1cc2c(cc1O)CN(C(=S)NCCc1ccc(Cl)cc1)CCC2 3.16 µM, Cc1ccc(NC(=S)N2CCN(CCN3C(=O)c4cccc5cccc(c45)C3=O)CC2)cc1 4.47 µM, CC1CCN(c2ccccc2NC(=S)NC(=O)c2cccs2)CC1 15.8 µM, c1ccc2c(c1)-c1nc3ccccc3cc1[C@H]2N1CCOCC1 2.51 µM, Cn1ccnc1SCC(=O)Nc1sccc1C#N 14.1 µM, c1ccc(CN2c3ccccc3-c3nc4ccccc4n3C2c2ccccn2)cc1 (stereo unspecified) 3.16 µM, O=c1c2ccccc2c(-c2ccccc2)nn1Cc1ccc(Cl)cc1 17.8 µM, CCOc1c2ccc(C(=O)NCc3cc(C(F)(F)F)cc(C(F)(F)F)c3)cc2nn1C 12.6 µM, O=C(CNC(=O)c1cccs1)NCC(=O)OCc1ccc(Cl)cc1 25.1 µM, COc1ccc2[nH]cc(CCNc3ccnc(-c4ccccc4C)n3)c2c1 3.16 µM, O=S(=O)(N/N=C\C=C\c1ccccc1)c1ccc(Br)cc1 14.1 µM, CCCCCCCC/C=C\CCCCCCCC(=O)NCCc1ccc(O)c(O)c1 3.16 µM, Cc1c(C(=O)Nc2nccs2)sc2nc(-c3cccs3)cc(C(F)(F)F)c12 14.1 µM, O=S(=O)(Nc1ccc(Cc2ccncc2)cc1)c1ccc(Cl)c(Cl)c1 0.398 µM, COc1ccc(C(=O)N2CCC3(CC2)CN(C(=O)Nc2cccc(C#N)c2)C3)cc1 15.8 µM, COC(=O)[C@@]1(Cc2ccccc2)[C@H]2c3cc(C(=O)N4CCCC4)n(Cc4ccc(OC)c(OC)c4)c3C[C@H]2CN1C(=O)c1ccccc1 1.26 µM, C=C(CC1([C@@H](NP(=O)(c2ccccc2)c2ccccc2)[C@H]2C[C@@H]2CCN(C(=O)OCC)S(=O)(=O)c2ccc(C)cc2)CC1)c1ccccc1 1.58 µM, COC(=O)[C@@]1(Cc2ccccc2)[C@H]2c3cc(C(=O)N4CCCC4)n(CC4CC4)c3C[C@H]2CN1C(=O)c1ccccc1 3.16 µM, COc1cccc(Cn2c(=O)cnc3cnc(N4CCN(C)CC4)nc32)c1 15.8 µM

AC50, inactive:
O=C(NCCCc1ccccc1)c1cccs1
